Inconclusive results are not listed. Active and inactive are the calls of the source. The call rests on the fitted dose curve; in most records, active means well fitted inhibition curve with a large enough effect; inconclusive means small, poorly fitted or top-dose-only effect; inactive means flat fitted curve, though single readings scatter.
Target: Peptidyl-prolyl cis-trans isomerase NIMA-interacting 1 (Homo sapiens) (UniProt Q13526)
Experiment: qHTS Assay to Find Inhibitors of Pin1: Hit Validation
Conditions: Pin1 FP peptide displacement, HiFluor488 probe
Text: The unique chemical properties of Pro allow for the adoption of two completely distinct amide bond conformations (cis and trans). Peptidyl-prolyl cis/trans isomerases (PPIases) are evolutionary conserved enzymes that catalyze cis/trans isomerization of peptidyl-prolyl peptide bonds. Distinct from all other PPIases such as cyclophilins and FK506-binding proteins (FKBPs), Pin1 binds a subset of phos.Ser/Thr-Pro-containing proteins using its protein-targeting WW domain and isomerizes only specific phos.Ser/Thr-Pro bonds, which cannot be effectively catalyzed by other known PPIases. […] The goal of this screen is to find small-molecule inhibitors of Pin1 using a fluorescence polarization competition assay. […]
Pin1 (0.6 uM) was dispensed into black, solid 1536-well plates at 2 uL/well in 10 mM HEPES (pH 7.5), 10 mM NaCl, 0.01% Tween20, 1 mM DTT, and 1% glycerol. […] The plates were measured on a ViewLux plate reader for fluorescence polarization signal using a 480/20 nM nm excitation filter and 540/25 nM nm S and P emission filters with a 20 second exposure. The %Activity was determined from the corrected fluorescence polarization values. […] Concentration-response curves were fitted to the signals arising from the resulting fluorescence polarization. […] Keywords: Peptidyl prolyl isomerase, Pin1, fluorescence polarization, MLSMR, MLPCN, NIH Roadmap, qHTS, NCGC

Peptidyl-prolyl cis-trans isomerase NIMA-interacting 1 (Homo sapiens), sequence (Q13526 whole entry, looked up): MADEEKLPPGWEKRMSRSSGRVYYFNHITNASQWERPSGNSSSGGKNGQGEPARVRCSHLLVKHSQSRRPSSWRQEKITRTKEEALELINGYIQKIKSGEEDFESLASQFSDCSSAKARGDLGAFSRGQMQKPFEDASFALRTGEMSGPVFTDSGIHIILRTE

Compound: Cc1cc2c(C(C)C)c(O)c(O)c(C=O)c2c(O)c1-c1c(C)cc2c(C(C)C)c(O)c(O)c(C=O)c2c1O
- Potency: 1690 nM (active)

Source: PubChem BioAssay AID624308 (National Center for Advancing Translational Sciences (NCATS), 2012)
